Screens deposited in PubChem BioAssay by National Center for Advancing Translational Sciences (NCATS).
Hits are enriched below; roughly 1.5% of the tested compounds scored in any of these assays.
CtBP-E1A inh – blocks the CtBP interaction with E1A; AlphaScreen GST-E1A/His-CtBP binding, 1536-well; hits give low values; activity change, % (concentration not given with the values); hit rate 0.49% among 340,000; AID 651724; in the data active means activity change below about -65%; inconclusive means mostly about -30% to -63%
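Homogeneous bead-based format: GST-tagged E1A captured on glutathione donor beads, His-tagged CtBP on nickel acceptor beads; compounds precede bead addition by 2 h at 37 °C.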
GALK inhibitor – blocks human galactokinase activity; P51570; Purified GALK, Kinase-Glo residual ATP luminescence; Potency, µM (top dose mostly 57.5 µM), most hits filed as inhibitors; hit rate 0.007% among 270,000; AID 1868
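5 nM enzyme, 35 uM ATP, 100 uM galactose, 20 mM HEPES pH8.0, 5 mM MgCl2; 1 h RT; residual ATP by Kinase-Glo Plus luminescence, qHTS format.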
Eya2 phos inh – Eya2 (human) phosphatase inhibition. hit rate 0.006% among 330,000. AID 488837. Potency, µM (highest dose often 76.9 µM), usual class: inhibitors. recombinant Eya2, OMFP fluorescence dephosphorylation (OMFP is methylfluorescein phosphate)
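Eya2 protein (added as 0.2 uM solution) was preincubated with compound for 10 min at ambient temperature in 50 mM HEPES pH 7.5, 50 mM NaCl, 5 uM MgCl2, 0.05% BSA, 1 mM DTT. OMFP (added at 50 uM) then reacted 10 min; fluorescence read at 485/525 nm.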
rTrxR1 inhibitor – blocks rat thioredoxin reductase 1; recombinant rTrxR1, NADPH fluorescence consumption, selenite substrate; Potency, µM (titrated, usually from 114 µM), most hits filed as inhibitors; hit rate 1% among 390,000; further: nearly all actives have a fitted effect of over 65% in size
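Rat TrxR1 (90 nM in the dispensed reagent) was pre-reduced with 400 uM NADPH for 5 min at room temperature, then incubated with compound for 15 min. After 400 uM selenite was added, NADPH fluorescence (Ex 340/Em 450 nm) was followed for 8 min.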
Six1-Eya2 blk – Six1/Eya2 interaction inhibition | AID 651725 | activity change, % (no concentration beside the values) | hit rate 0.56% among 360,000 | AlphaScreen GST-Six1/His-Eya2 binding, biochemical; hits give low values; in the data active means activity change below about -65%; inconclusive means mostly about -30% to -63%
Target sequence (O00167 whole entry, looked up): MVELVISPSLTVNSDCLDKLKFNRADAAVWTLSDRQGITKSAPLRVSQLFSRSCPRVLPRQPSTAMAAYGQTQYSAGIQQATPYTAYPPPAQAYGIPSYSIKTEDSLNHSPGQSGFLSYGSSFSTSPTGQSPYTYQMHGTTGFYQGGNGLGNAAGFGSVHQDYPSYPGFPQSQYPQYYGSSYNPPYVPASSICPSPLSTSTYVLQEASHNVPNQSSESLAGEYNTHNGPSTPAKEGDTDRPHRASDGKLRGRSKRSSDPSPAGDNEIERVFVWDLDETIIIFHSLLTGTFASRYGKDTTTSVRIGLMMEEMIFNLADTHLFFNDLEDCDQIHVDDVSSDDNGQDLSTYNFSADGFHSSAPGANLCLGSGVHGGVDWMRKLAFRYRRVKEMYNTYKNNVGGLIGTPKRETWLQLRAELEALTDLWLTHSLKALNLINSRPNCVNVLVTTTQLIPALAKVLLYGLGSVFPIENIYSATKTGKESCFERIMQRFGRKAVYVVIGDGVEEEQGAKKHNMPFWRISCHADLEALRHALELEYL
Target sequence (Q15475 whole entry, looked up): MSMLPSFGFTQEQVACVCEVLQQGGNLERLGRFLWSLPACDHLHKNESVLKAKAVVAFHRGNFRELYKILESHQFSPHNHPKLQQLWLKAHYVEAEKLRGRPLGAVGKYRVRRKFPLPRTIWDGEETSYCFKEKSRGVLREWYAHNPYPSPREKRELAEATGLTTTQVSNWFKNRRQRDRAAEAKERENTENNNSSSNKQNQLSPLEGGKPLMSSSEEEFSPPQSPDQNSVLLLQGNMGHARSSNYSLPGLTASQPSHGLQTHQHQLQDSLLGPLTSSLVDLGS
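GST-Six1 + His-Eya2 (5X stock: 250/500 nM); Tris pH 8.0, 300 mM NaCl, 0.05% BSA, 0.02% Tween 20; GSH donor/Ni acceptor beads; 1 h 37 °C dark; AlphaScreen readout.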
TrxR1 substrate – is turned over as a substrate by rat TrxR1 | Potency, µM (series often up to 114 µM) | purified TrxR1 substrate turnover, NADPH consumption readout | AID 588456 | hit rate 0.01% among 390,000 | O89049; further: nearly all actives have a fitted effect of over 50% in size
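Rat TrxR1, dispensed at 90 nM, was prereduced with 400 uM NADPH (final) for 5 min at ~22 deg C, then incubated with compound 15 min before 400 uM selenite. A first-read NADPH fluorescence drop versus no-compound background flagged substrates.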
Numbers stand for hits; . = inactive; ? = inconclusive; / = no result given; [ ] = another dose, or the depositor's remark. Unless noted, the call rests on the fitted dose curve; in most records, active means well fitted curve in the direction sought with a large enough effect; inconclusive means small, poorly fitted or top-dose-only effect, or another doubt; inactive means no such curve, though single readings can be large; an effect the other way counts as inactive or inconclusive.

SMILES	CtBP-E1A inh	GALK inhibitor	Eya2 phos inh	rTrxR1 inhibitor	Six1-Eya2 blk	TrxR1 substrate
Cc1cccc(CSc2cccc3cccnc23)c1	-92.5	.	.	.	-90.3	.
Cc1ccc(NC(=O)COCc2cc(-c3cccs3)on2)cc1Cl	/	/	/	.	/	.
COc1ccc(N=C2S/C(=C\c3ccc(N4CCOCC4)o3)C(=O)N2CCc2c[nH]c3ccccc23)cc1	/	.	.	/	/	/
CN(C)c1nc(C=C(C#N)C#N)c(Cl)n1-c1ccc(F)cc1	.	.	.	4.5µM	.	.
Cc1cccc(NC(=O)CN2C(=O)CSc3ccc(S(=O)(=O)N4CCCC4)cc32)c1C	/	/	/	.	/	.
CC1CCN(S(=O)(=O)c2ccc3c(c2)N(CC(=O)NCCc2ccc(Cl)cc2)C(=O)CO3)CC1	/	/	/	.	/	.
Cc1cccc(NC(c2ccc(O)cc2)c2ccc3ccc(C)nc3c2O)n1 (stereo not given)	?	.	.	?	.	.
CCCCN1C(=O)C(=O)N(CC(=O)Nc2ccccc2C(C)=O)C1=O	.	/	.	.	.	.
CN(C)CC(CCC(CN(C)C)C(=O)c1ccccc1)C(=O)c1ccccc1 (stereo not given)	.	.	.	2.8µM	.	.
CCCCc1nc(S(=O)(=O)c2ccc(Cl)cc2)c(N2CCOCC2)o1	.	.	.	1.6µM	.	.[11.4 µM]
CC1(C)CC(=O)C=C(NC2=CC3OC(c4ccccc4)OCC3OC2=O)C1 (stereo not given)	.	/	.	16µM	.	.
CC(=O)c1ccc(NC(=O)CCCSc2nc(-c3ccco3)cc(C(F)(F)F)n2)cc1	/	/	/	?	/	.
Cc1sc2nc(C)n(/N=C/N(C)C)c(=O)c2c1C	.	.	.	.	.	.
COc1ccc(C(=O)CCN2CCN(c3ccccc3F)CC2)cc1	.	.	.	1.58µM	.	.
Cc1ccc(-c2csc3nc(C)n(-n4c(C)ccc4C)c(=O)c23)o1	.	.	.	18µM	.	.
Oc1ccccc1N=Nc1ccccc1O	/	.	.	.	-86	.
COc1ccc(NC(=O)c2oc3ccccc3c2NC(=O)Cc2coc3c(C)c(C)ccc23)cc1	/	/	/	.	/	.
O=C1C=CC(=Nc2ccc3c(c2)Cc2cc(F)ccc2-3)O1	.	/	/	3.2µM	.	.
CN(C)C(=O)c1ccc2c(c1[N+](=O)[O-])C(=O)c1ccccc1C2=O	.	.	.	.	.	.
COc1ccc(-c2nc3ccccc3o2)cc1NC(=O)c1cccc2c(Cl)cccc12	/	/	/	.[11.4 µM]	/	.
COc1cc(C(C#N)N2CCC(c3ccccc3)=N2)ccc1O (stereo not given)	.	.	.	22.4µM	.	.
O=C(CSc1oc(-c2ccc(F)cc2)nc1S(=O)(=O)c1ccccc1)c1ccc(Cl)cc1	/	/	/	.	/	.[2.29 µM]
COc1cccc(C(=O)N/N=C/C(Br)=C/c2ccccc2)c1	-88	/	.	.	.	.
NC(=N\N=Cc1ccco1)/C(N)=N/N=Cc1ccco1	?	/	/	79.4µM	?	?
Cc1ccc2cc(CN(CCCN3CCOCC3)C(c3nnnn3Cc3ccco3)C(C)C)c(=O)[nH]c2c1C (stereo not given)	.	/	/	10µM	.	.
SMILES	CtBP-E1A inh	GALK inhibitor	Eya2 phos inh	rTrxR1 inhibitor	Six1-Eya2 blk	TrxR1 substrate
Cc1ccc(-c2csc3nc(C)n(N)c(=O)c23)o1	.	.	.	.	.	.
Cc1ccc(N=Nc2cc(C)ccc2N)cc1	-80.4	.	.	.	?	.
Cc1ccc(Cn2cnc3c(cnn3C(C)(C)C)c2=O)cc1F	/	/	/	.	/	.
Cc1ccc(NC(=O)N/C=C/c2ccco2)cc1	.	.	.	16µM	.	.
Cc1ccccc1-c1ccnc2c(-c3ccc(F)cc3)c(C)nn12	/	/	/	.	/	.
Cc1nn(-c2ccc(Cl)cc2)c(=O)c2ccccc12	/	.	.	.	.	.
CCc1nnc(NC(=O)c2nc(Cl)ccc2Cl)s1	.	.	.	.	.	.
Cc1ccc(S(=O)(=O)NCCOC(=O)Nc2sc(=S)n(C)c2C)cc1	.	.	.	7.08µM	.	.
O=C(NC(=S)NNC(=O)c1ccccc1O)c1ccc(F)cc1	-94.2	.	.	?	-91.4	.
COC(=O)C(CC(=O)c1ccc(Br)cc1)n1cccn1 (stereo not given)	.	.	.	8.91µM	.	.
CCOc1ccc(S(=O)(=O)N(CC(=O)Nc2ccc(OC)c(Cl)c2)c2ccccc2)cc1	/	/	/	.	/	.
CC(=O)Nc1ccc(NC(=O)COC(=O)/C(=C/c2ccccc2)n2nnnc2C)cc1	.	.	.	71µM	.	.
COc1ccccc1CNC(=O)C(Cc1ccccc1)NS(=O)(=O)c1ccc2c(c1)CCN2C(C)=O (stereo not given)	/	/	/	.	/	.
Cc1c(Cl)cccc1NC(CC(=O)c1ccccc1)C(=O)O (stereo not given)	.	.	.	3.5µM	?	.
CCCSCCCNC(=O)C1CCN(C(=O)c2cc3sccc3n2C)CC1	/	/	/	.	/	.
CCCCNC(=S)NCc1ccc2[nH]c(C)cc2c1	.	/	.	.	.	.
O=C1NC(=O)/C(=C\c2ccc(N3CCOCC3)o2)N1	.	.	.	8.9µM	.	.
Cc1cc(NC(=O)CSc2ccccc2)no1	.	.	.	.	.	.
CN1c2cccc3cccc(c23)N(C)C1(C)C	.	.	.	.	.	.
COc1ccc(/C=N/NC(=O)c2ccn[nH]2)cc1Cn1nc(C)c([N+](=O)[O-])c1C	/	.	.	.	.	.
CC1CCCC(C)N1C(=O)COC(=O)/C=C/c1ccco1 (stereo not given)	.	/	.	50µM	.	.
CC(=O)OCCNc1cc(SC(C)C)c2nonc2c1[N+](=O)[O-]	.	.	.	.	.	.
NC(=S)N/N=C\c1ccccc1OCc1ccccc1	.	.	.	.	.	.
COC(=O)N1C(=O)[C@](c2ccccc2)(C2CCCCC2)N1C(=O)OC	.	/	.	?	.	.
Cc1cc(C)n2c(NC3CCCC3)c(-c3cc4ccccc4o3)nc2n1	.	/	/	/	.	/
SMILES	CtBP-E1A inh	GALK inhibitor	Eya2 phos inh	rTrxR1 inhibitor	Six1-Eya2 blk	TrxR1 substrate
CCOC(=O)c1c(-c2ccc(C)o2)csc1NC(=O)CN1CCOCC1	.	.	.	?	.	.
CCc1ccccc1NC(=O)CNC(=O)c1ccc(S(=O)(=O)NCc2ccco2)cc1	.	/	/	/	.	/
O=C(COC(=O)CCS(=O)(=O)c1ccccc1)Nc1ccccc1	/	/	.	45µM	.	.
O=C(CSc1nc(-c2ccc(F)cc2)cc(C(F)(F)F)n1)NCCc1ccccc1	/	/	/	.	/	.
c1ccc(-c2nc3ccccn3c2NC2CCCC2)nc1	-67	.	.	.	?	.
O=C(O)CCc1ccc(-c2ccccc2)n1-c1cccc(C(=O)O)c1	/	.	.	44.7µM	.	.
CCCN1C(=O)/C(=c2\sc3nc(=O)c(Cc4ccc(C)cc4)nn3c2=O)c2ccccc21	.	.	.	?	.	.
O=C(Nc1nc2ccccc2s1)c1cnccn1	.	.	.	?	.	.
